Potency and affinity values are given separately. Inconclusive results are not listed. Values without a mark were called inactive.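 Rule for the calls: active = decreasing signal in every run, fitted half-effect dose at most ten times the top valid dose; inconclusive = runs disagree, weak flat effect, or poor curve fit; inactive = every run inactive, signal rises included.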

This assay can be described thus: blockers of SFLLRN-triggered platelet ATP secretion – cell-based, human platelets, luminescence, dry powder, dose response (AID 493100). To be noted: SFLLRN-induced ATP dense granule secretion; series mostly up to 35 µM; activity change, negative = inhibition: at the top concentration.
For `CCCC(=O)Nc1cccc(NC(=O)c2ccc(Cl)cc2)c1`, the “activity change, negative = inhibition” value was 1.1%.

As for `CCCC(=O)Nc1cccc(NC(=O)c2ccc(OC)cc2)c1`, the “activity change, negative = inhibition” value is -16.3%.

For `CCCC(=O)Nc1cccc(NC(=O)c2cccc(-c3ccccc3)c2)c1`, the “activity change, negative = inhibition” value was -4.16%.

Turning to `O=C(Nc1cccc(NC(=O)c2ccccc2Cl)c1)c1ccco1`, the “activity change, negative = inhibition” value is -5.54%.

For the molecule `NNC(=O)C1CCCC1`, the “activity change, negative = inhibition” value was 4.1%.

Consider `C/C(=N\NC(=O)c1ccccc1)c1ccc(NC(=O)C(F)(F)F)cc1`, for which the “activity change, negative = inhibition” value is 2.81%.

On to `CCCC(=O)Nc1cccc(NC(=O)c2cnc3ccccc3c2)c1`, for which the “activity change, negative = inhibition” value was -1.45%.
